Where “and” joins values, the source holds several entries; their conditions need not be identical. Equal entries are not always repeated. Results filed as inconclusive are left out. Where a call stands in place of a potency, no number is given. Some compounds were tested as several samples or in several runs, with calls that do not always agree. Calls of active or inactive are those of the source. Unless noted, the call rests on the fitted dose curve.

Test system in the first assay: not listed separately
Kind of assay: qHTS assay to identify small molecule antagonists of the estrogen related receptor signaling pathway with the pleiotropic PPARgamma coactivator (PGC) from Tox21 10K library (AID 1224841; call rule not given here; further: actives are mostly falling curves and most rising ones were filed inactive; nearly all actives have a fitted effect of over 50% in size; further: potency means the concentration at half of the fitted maximal effect). To be noted: PGC/ERR reporter cell line, ONE-Glo luciferase, 18 h; series mostly up to 92.4 µM. A digest of the protocol:
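In the PGC/ERR line, DMSO solutions of test chemicals are pin-delivered to 2,000 cells/well six hours after dispensing. Following eighteen hours' incubation, One-Glo reagent is added and luminescence recorded.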
Turning to `CC(C)CC(C)(c1ccc(O)cc1)c1ccc(O)cc1`, the Potency is 54.6 µM (active).
The same measure, in the same setting: under `c1ccc2cc3c(cc2c1)-c1cccc2cccc-3c12` stands “inactive”.
Same read-out and setting: the value for `OC(c1ccc(Cl)cc1)(c1ccc(Cl)cc1)C(Cl)(Cl)Cl` was “inactive”; that for `BrC(Br)Br` was “inactive”.
Turning to `O=[N+]([O-])c1c2ccccc2cc2ccccc12`, the Potency result was “inactive”.

Test system in another assay: not listed separately
Kind of assay: qHTS assay to identify small molecule agonists of the estrogen related receptor signaling pathway with the pleiotropic PPARgamma coactivator (PGC) from Tox21 10K library (AID 1224842; active means well fitted activation curve with a large enough effect in the repeat runs; further: nearly all actives have a fitted effect of over 15% in size). The following applies: PGC/ERR reporter cell line, luciferase ONE-Glo, 18 h; series mostly up to 92.4 µM. The essentials:
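PGC/ERR reporter cells (NTP line) were seeded 2,000 per well, rested 6 h at 37 C/5% CO2, then pin-dosed with compounds in DMSO for 18 h at 37 C; luciferase read by One-Glo luminescence after 30 min at room temperature.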
For the molecule `CC(C)CC(C)(c1ccc(O)cc1)c1ccc(O)cc1`, the Potency entry is “inactive”.
For `CC(C)[C@H](C(=O)OC(C#N)c1cccc(Oc2ccccc2)c1)c1ccc(OC(F)F)cc1` (stereo partly drawn), the Potency entry was “inactive”.
Same read-out and setting: under `Clc1ccc(-c2ccc(Cl)c(Cl)c2Cl)c(Cl)c1Cl` stands “inactive”; under `Cn1cc(C2=C(c3cn(C4CCN(Cc5ccccn5)CC4)c4ccccc34)C(=O)NC2=O)c2ccccc21`, “inactive”; under `O=C1NCN(c2ccccc2)C12CCN(CC1COc3ccccc3O1)CC2` (stereo not drawn), “inactive”.
Same read-out and setting: under `c1ccc2cc3c(cc2c1)-c1cccc2cccc-3c12` stands “inactive”.
Same read-out and setting: under `OC(c1ccc(Cl)cc1)(c1ccc(Cl)cc1)C(Cl)(Cl)Cl` stands “inactive”; under `N#CC(Cl)Cl`, “inactive”.
With `Cc1ccc(OP(=O)(Oc2ccccc2)Oc2ccccc2)cc1`, the Potency result was “inactive”.
As for `FC(F)(F)c1cccc(C2=CCN(CCc3ccc4ccccc4c3)CC2)c1`, the Potency result was “inactive”.
With `BrC(Br)Br`, the Potency entry is “inactive”.
On the same count and under the same terms, the value for `Cc1cc(C(F)(C(F)(F)F)C(F)(F)F)ccc1NC(=O)c1cccc(I)c1C(=O)NC(C)(C)CS(C)(=O)=O` was “inactive”.

A further assay deals with Thyrotropin receptor (Homo sapiens) (UniProt P16473). Kind of assay: qHTS assay to identify small molecule agonists of the thyroid stimulating hormone receptor (TSHR) signaling pathway (AID 1224843). Further: nearly all actives have a fitted effect of over 45% in size. Further: potency means the concentration at half of the fitted maximal effect. The following applies: TSHR-HEK293 cells, cAMP HTRF, agonist mode, 30 min; series mostly up to 92.4 µM. The essentials: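 Compounds are titrated over 15 concentrations, in triplicate, onto TSHR-HEK293 cells seeded at 800/well. Plates sit 30 min at room temperature before cAMP-d2 and anti-cAMP cryptate are added; signal is read after a further hour.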
Thyrotropin receptor (Homo sapiens), sequence (P16473 whole entry, looked up): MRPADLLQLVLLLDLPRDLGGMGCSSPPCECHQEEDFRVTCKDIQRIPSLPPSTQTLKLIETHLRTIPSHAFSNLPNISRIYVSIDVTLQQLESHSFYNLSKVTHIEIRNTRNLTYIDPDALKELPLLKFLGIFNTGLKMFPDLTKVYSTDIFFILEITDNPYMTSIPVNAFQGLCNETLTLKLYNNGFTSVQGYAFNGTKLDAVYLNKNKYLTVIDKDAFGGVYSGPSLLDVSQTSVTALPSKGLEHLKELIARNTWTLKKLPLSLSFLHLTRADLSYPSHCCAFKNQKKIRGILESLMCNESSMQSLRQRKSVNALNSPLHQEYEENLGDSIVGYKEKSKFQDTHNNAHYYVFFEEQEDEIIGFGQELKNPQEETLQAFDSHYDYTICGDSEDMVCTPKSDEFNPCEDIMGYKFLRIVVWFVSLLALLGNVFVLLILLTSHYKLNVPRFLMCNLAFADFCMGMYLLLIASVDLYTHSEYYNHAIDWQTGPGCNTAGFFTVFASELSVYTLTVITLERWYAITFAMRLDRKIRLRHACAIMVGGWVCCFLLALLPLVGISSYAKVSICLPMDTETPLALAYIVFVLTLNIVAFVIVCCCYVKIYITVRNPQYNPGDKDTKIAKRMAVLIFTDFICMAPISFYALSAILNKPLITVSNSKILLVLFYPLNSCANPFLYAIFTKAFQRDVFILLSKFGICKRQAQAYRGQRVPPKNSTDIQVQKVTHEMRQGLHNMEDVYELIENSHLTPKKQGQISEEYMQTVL
On to `CCOC(=O)C1(c2ccccc2)CCN(CCC(C#N)(c2ccccc2)c2ccccc2)CC1`, for which the Potency entry was “inactive”.
Still for that read-out and setting: under `FC(Cl)(Cl)Cl` stands “inactive”.
On to `CC(C)CC(C)(c1ccc(O)cc1)c1ccc(O)cc1`, for which the Potency is 48.7 µM (active) and inactive.
Still for that read-out and setting: the value for `Cc1c(Cl)c(=O)oc2cc(OP(=O)(OCCCl)OCCCl)ccc12` was “inactive”; that for `CC(C)[C@H](C(=O)OC(C#N)c1cccc(Oc2ccccc2)c1)c1ccc(OC(F)F)cc1` (stereo partly drawn) was “inactive”; that for `COc1ccc(OC)c(CC(C)N)c1` (stereo not drawn) was “inactive”.
As to `Clc1ccc(-c2ccc(Cl)c(Cl)c2Cl)c(Cl)c1Cl`, the Potency entry is “inactive”.
On the same count and under the same terms, under `Cn1cc(C2=C(c3cn(C4CCN(Cc5ccccn5)CC4)c4ccccc34)C(=O)NC2=O)c2ccccc21` stands “inactive”; under `CCN`, “inactive”.
On the same count and under the same terms, the value for `CCCCCCCCCCCCCN1CC(C)OC(C)C1` (stereo not drawn) was “inactive”; that for `N#CCCSCCC#N` was “inactive”.
On the same count and under the same terms, under `O=C(O)COc1nc(Cl)c(Cl)cc1Cl` stands “inactive”; under `O=C1NCN(c2ccccc2)C12CCN(CC1COc3ccccc3O1)CC2` (stereo not drawn), “inactive”.
With `CCCN(CC)CC1COC2(CCC(C(C)(C)C)CC2)O1` (stereo not drawn), the Potency result is “inactive”.
In the case of `CC(C)(C)OO`, the Potency result is “inactive”.
Same read-out and setting: under `ClC1=C(Cl)C2(Cl)C3C(Cl)C=CC3C1(Cl)C2(Cl)Cl` (stereo not drawn) stands 7.73 µM (active) and 15.4 µM (active); under `NNC(=O)c1ccccc1`, “inactive”; under `Fc1cccc(Cl)c1CCl`, “inactive”.
Same read-out and setting: under `CN(C)c1ccc(N=Nc2ccccc2)cc1` stands “inactive”; under `N#CC(Cl)Cl`, “inactive”; under `c1ccc2c(c1)[nH]c1cnccc12`, “inactive”.
Same read-out and setting: the value for `Cc1ccc(OP(=O)(Oc2ccccc2)Oc2ccccc2)cc1` was 15.6 µM (active); that for `BrC(Br)Br` was “inactive”; that for `Cc1cc(C(F)(C(F)(F)F)C(F)(F)F)ccc1NC(=O)c1cccc(I)c1C(=O)NC(C)(C)CS(C)(=O)=O` was “inactive”.
For `O=[N+]([O-])c1c2ccccc2cc2ccccc12`, the Potency result was “inactive”.
Still for that read-out and setting: under `CCCN(CCC)CCc1c[nH]c2ccccc12` stands “inactive”; under `CC(C)OS(C)(=O)=O`, “inactive”.
In the case of `N#CNC#N`, the Potency result was “inactive”.

Test system in a further assay: not listed separately
Kind of assay: qHTS assay to identify small molecule agonists of the hypoxia (HIF-1) signaling pathway - cell viability counter screen (AID 1224844). Further: nearly all actives have a fitted effect of over 50% in size. Further: potency means the concentration at half of the fitted maximal effect. The following applies: HRE-bla ME-180 viability, CellTiter-Glo luminescence, 17 h; series mostly up to 76.8 µM. The essentials:
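Same wells as the HIF-1 reporter screen; ME-180 cells carrying HRE-bla, 17 hr treatment at 37C; CellTiter-Glo luminescence read after 30 min at room temperature.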
Turning to `CCOC(=O)C1(c2ccccc2)CCN(CCC(C#N)(c2ccccc2)c2ccccc2)CC1`, the Potency entry was “inactive”.
On the same count and under the same terms, under `FC(Cl)(Cl)Cl` stands “inactive”; under `CC(C)CC(C)(c1ccc(O)cc1)c1ccc(O)cc1`, “inactive”.
For the molecule `CC(=O)Nc1ccc2c(c1)Cc1ccccc1-2`, the Potency entry is “inactive”.
Still for that read-out and setting: under `Cc1c(Cl)c(=O)oc2cc(OP(=O)(OCCCl)OCCCl)ccc12` stands “inactive”.
The same measure, in the same setting: under `CC(C)[C@H](C(=O)OC(C#N)c1cccc(Oc2ccccc2)c1)c1ccc(OC(F)F)cc1` (stereo partly drawn) stands “inactive”; under `CCOC(=O)OC1=C(c2cc(C)ccc2C)C(=O)NC12CCC(OC)CC2` (stereo not drawn), “inactive”; under `C[C@H]1CC[C@@H]2[C@@H](C)[C@H]3[C@H](C[C@H]4[C@@H]5CC=C6CC(O[C@@H]7O[C@H](CO)[C@H](O)[C@H](O[C@@H]8O[C@H](CO)[C@@H](O)[C@H](O)[C@H]8O)[C@H]7O[C@H]7O[C@@H](C)[C@H](O)[C@@H](O)[C@H]7O)CC[C@]6(C)[C@H]5CC[C@]34C)N2C1` (stereo partly drawn), 16 µM (active).
For the molecule `Clc1ccc(CCC(Cn2ccnc2)Sc2c(Cl)cccc2Cl)cc1` (stereo not drawn), the Potency was 23.9 µM (active).
`COc1ccc(OC)c(CC(C)N)c1` (stereo not drawn): the Potency entry is “inactive”.
Consider `Cn1cc(C2=C(c3cn(C4CCN(Cc5ccccn5)CC4)c4ccccc34)C(=O)NC2=O)c2ccccc21`, for which the Potency result is “inactive”.
Still for that read-out and setting: under `CCN` stands “inactive”; under `CCCCCCCCCCCCCN1CC(C)OC(C)C1` (stereo not drawn), “inactive”; under `N#CCCSCCC#N`, “inactive”.
The same measure, in the same setting: under `O=C(O)COc1nc(Cl)c(Cl)cc1Cl` stands “inactive”.
With `c1ccc2cc3c(cc2c1)-c1cccc2cccc-3c12`, the Potency result is “inactive”.
Still for that read-out and setting: the value for `CCCN(CC)CC1COC2(CCC(C(C)(C)C)CC2)O1` (stereo not drawn) was “inactive”; that for `CC(C)(C)OO` was “inactive”; that for `NNC(=O)c1ccccc1` was “inactive”.
The same measure, in the same setting: the value for `Fc1cccc(Cl)c1CCl` was “inactive”; that for `OC(c1ccc(Cl)cc1)(c1ccc(Cl)cc1)C(Cl)(Cl)Cl` was 21.9 µM (active); that for `CN(C)c1ccc(N=Nc2ccccc2)cc1` was “inactive”.
On the same count and under the same terms, under `c1ccc2c(c1)[nH]c1cnccc12` stands “inactive”.
In the case of `Cc1ccc(OP(=O)(Oc2ccccc2)Oc2ccccc2)cc1`, the Potency entry was “inactive”.
Same read-out and setting: under `BrC(Br)Br` stands “inactive”.
Regarding `CCCN(CCC)CCc1c[nH]c2ccccc12`, the Potency result was “inactive”.
Same read-out and setting: the value for `CC(C)OS(C)(=O)=O` was “inactive”.
On the same count and under the same terms, the value for `N#CNC#N` was “inactive”.
